Experimental findings from paper PMC7862700, “An all-to-all approach to the identification of sequence-specific readers for epigenetic DNA modifications on cytosine” are described below.

Holding throughout (experiment): DAPPL (digital affinity profiling via proximity ligation, sequencing); 10 mM Tris-HCl pH 7.5, 50 mM NaCl, 1 mM DTT, 4% glycerol, room temperature, 30 min; GST-TFs on glutathione beads, 16-mer random dsDNA library, 0.1% formaldehyde crosslink after washing; high values mean tight binding
What all share (details): protein: recombinant; tags: N-terminal GST; dsDNA, one strand shown

One assay addresses T1, GABPA (Homo sapiens, UniProt Q06546 1-454).
T1 sequence: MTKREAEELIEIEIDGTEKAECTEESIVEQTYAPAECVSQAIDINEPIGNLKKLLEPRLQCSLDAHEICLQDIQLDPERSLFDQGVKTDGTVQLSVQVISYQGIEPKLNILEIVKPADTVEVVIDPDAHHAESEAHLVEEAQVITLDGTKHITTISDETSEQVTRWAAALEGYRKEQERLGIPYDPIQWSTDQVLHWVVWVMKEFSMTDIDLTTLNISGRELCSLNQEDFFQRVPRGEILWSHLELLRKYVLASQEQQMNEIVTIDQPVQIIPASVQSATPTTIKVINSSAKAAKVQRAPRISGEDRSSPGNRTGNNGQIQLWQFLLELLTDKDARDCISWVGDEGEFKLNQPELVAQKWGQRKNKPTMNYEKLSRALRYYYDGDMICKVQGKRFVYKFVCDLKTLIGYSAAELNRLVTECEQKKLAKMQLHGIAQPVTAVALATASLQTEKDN
The procedure, abridged:
(§1)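 Binding signal is given per hexamer as its read frequency for a factor divided by its frequency in the tag-only sample. GST-fused human transcription factors were expressed in yeast, captured on glutathione beads, barcoded with DNA and pooled with that sample, then incubated with 200 nmole of a 16-mer random double-stranded DNA library in Tris/NaCl/DTT/glycerol buffer for 30 min at room temperature. The pools were then washed, crosslinked, proximity-ligated, amplified by PCR and sequenced on an Illumina NextSeq500.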

The next assay has as its target T2, SPIC (Homo sapiens, UniProt Q8N5J4 1-248).
T2 sequence: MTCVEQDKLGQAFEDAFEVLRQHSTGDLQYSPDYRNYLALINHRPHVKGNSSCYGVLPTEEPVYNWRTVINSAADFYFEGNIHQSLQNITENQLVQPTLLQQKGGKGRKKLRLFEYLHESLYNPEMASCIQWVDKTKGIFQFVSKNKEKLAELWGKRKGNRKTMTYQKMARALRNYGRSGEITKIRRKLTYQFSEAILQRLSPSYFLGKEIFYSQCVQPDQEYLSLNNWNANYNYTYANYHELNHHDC
The procedure, abridged:
as §1

A further assay has as its target T3, ELK4 (Homo sapiens, UniProt P28324-2 1-405).
T3 sequence: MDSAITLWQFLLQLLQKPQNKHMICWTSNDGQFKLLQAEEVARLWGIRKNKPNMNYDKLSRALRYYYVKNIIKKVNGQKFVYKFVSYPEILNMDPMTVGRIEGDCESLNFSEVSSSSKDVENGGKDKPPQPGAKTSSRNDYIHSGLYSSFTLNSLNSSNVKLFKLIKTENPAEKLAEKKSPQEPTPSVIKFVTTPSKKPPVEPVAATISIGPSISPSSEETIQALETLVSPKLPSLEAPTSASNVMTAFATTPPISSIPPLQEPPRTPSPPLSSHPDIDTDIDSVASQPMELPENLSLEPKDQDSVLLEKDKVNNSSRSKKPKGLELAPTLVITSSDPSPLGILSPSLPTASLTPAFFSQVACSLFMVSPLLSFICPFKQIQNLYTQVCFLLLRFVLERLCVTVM
The procedure, abridged:
as §1

For a further assay, the target named is T4, ELF3 (Homo sapiens, UniProt P78545 1-371).
T4 sequence: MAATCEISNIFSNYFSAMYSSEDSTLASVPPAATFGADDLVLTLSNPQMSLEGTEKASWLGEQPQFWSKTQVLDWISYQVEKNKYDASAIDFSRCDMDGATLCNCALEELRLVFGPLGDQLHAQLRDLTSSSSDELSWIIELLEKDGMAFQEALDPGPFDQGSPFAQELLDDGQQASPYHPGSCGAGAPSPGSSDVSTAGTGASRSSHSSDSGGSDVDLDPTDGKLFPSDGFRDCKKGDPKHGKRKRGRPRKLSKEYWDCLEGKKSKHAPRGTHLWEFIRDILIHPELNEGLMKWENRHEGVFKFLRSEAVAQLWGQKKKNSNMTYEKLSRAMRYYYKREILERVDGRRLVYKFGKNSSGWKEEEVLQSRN
The procedure, abridged: as §1

Another assay concerns the target T5, ERF (Homo sapiens, UniProt P50548 1-548).
T5 sequence: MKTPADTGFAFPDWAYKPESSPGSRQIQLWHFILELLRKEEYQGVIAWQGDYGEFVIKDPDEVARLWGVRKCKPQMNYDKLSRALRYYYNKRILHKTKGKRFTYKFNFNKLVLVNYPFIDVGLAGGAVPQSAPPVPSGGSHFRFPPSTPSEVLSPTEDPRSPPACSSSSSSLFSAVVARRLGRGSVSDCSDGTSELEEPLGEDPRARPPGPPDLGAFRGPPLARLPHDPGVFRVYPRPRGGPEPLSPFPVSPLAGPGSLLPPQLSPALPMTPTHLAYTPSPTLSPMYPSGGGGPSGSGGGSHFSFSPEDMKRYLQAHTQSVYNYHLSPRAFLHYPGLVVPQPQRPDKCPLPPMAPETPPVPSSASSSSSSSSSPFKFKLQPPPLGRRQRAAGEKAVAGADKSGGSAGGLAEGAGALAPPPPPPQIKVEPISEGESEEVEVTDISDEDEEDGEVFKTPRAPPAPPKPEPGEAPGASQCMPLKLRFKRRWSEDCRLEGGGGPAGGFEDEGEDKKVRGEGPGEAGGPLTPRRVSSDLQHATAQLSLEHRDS
The procedure, abridged: as §1

The next assay has as its target T6, EHF (Homo sapiens, UniProt Q9NZC4 1-300).
T6 sequence: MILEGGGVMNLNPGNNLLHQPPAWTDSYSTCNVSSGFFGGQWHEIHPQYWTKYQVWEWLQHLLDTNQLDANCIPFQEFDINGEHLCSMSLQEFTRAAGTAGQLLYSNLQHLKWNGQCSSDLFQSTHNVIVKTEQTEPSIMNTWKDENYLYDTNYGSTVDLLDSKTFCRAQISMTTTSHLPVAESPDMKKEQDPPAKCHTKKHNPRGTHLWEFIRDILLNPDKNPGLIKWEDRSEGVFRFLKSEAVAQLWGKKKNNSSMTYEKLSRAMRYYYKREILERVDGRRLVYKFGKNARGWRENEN
The procedure, abridged:
as §1

For the next assay, the target named is SPIB (Homo sapiens, UniProt Q01892 1-262). The procedure, abridged: as §1
The target in another assay is T7, ETV7 (Homo sapiens, UniProt Q9Y603 1-341).
T7 sequence: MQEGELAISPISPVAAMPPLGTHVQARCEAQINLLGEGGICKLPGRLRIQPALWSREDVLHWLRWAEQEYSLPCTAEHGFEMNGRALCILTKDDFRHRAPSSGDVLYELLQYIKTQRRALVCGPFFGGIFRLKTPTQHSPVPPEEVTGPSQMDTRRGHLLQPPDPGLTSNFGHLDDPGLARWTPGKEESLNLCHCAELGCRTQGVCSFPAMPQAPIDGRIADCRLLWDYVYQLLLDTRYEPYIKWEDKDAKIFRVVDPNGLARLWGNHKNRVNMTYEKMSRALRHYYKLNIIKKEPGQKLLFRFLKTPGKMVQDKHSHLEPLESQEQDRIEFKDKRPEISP
The procedure, abridged: as §1

A further assay addresses T8, ELK1 (Homo sapiens, UniProt P19419 1-428).
T8 sequence: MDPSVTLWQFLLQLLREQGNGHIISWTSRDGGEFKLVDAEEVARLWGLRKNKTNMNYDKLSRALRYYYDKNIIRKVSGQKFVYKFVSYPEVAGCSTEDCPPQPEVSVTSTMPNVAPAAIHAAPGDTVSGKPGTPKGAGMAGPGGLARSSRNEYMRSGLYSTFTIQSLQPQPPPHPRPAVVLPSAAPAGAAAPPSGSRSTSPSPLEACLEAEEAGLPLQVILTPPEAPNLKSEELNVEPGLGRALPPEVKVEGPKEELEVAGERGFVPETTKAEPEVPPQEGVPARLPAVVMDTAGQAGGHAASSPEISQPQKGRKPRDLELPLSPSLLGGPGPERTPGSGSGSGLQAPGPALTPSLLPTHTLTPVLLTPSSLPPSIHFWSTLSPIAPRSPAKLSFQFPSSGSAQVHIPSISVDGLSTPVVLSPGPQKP
The procedure, abridged:
as §1

In a further assay the target is T9, ERG (Homo sapiens, UniProt P11308 1-479).
T9 sequence: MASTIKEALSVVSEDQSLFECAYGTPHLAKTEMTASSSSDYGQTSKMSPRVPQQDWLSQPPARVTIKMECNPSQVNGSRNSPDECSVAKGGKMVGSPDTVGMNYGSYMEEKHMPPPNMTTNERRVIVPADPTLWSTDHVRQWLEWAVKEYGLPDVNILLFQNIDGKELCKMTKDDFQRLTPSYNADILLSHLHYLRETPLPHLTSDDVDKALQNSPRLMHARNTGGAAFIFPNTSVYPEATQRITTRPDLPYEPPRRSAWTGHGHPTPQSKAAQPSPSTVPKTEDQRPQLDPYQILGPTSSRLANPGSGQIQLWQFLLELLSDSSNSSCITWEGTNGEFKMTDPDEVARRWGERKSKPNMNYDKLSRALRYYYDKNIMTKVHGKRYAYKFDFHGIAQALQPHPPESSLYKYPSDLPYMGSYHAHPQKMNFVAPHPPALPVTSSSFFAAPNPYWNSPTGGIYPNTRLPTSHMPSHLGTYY
The procedure, abridged: as §1

In a further assay the target is ELF1 (Homo sapiens, UniProt P32519 1-619). The procedure, abridged:
as §1

The target in the next assay is T10, ELK3 (Homo sapiens, UniProt P41970 1-407).
T10 sequence: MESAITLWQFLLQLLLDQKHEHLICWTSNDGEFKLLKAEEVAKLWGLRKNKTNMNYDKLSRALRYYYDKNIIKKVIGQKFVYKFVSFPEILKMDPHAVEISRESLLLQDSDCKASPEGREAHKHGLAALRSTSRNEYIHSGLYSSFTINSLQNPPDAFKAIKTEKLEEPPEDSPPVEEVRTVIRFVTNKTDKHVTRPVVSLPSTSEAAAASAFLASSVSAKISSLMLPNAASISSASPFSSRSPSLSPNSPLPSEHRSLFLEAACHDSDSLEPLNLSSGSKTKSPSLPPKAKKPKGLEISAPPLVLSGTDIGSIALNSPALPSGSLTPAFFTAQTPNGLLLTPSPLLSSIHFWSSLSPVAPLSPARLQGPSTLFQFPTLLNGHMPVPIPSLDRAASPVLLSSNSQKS
The procedure, abridged: as §1

The target in another assay is ELF4 (Homo sapiens, UniProt Q99607 1-663). The procedure, abridged: as §1
The target in the next assay is ETV1 (Homo sapiens, UniProt P50549 1-477). The procedure, abridged:
as §1

The target in another assay is T11, ETS2 (Homo sapiens, UniProt P15036 1-469).
T11 sequence: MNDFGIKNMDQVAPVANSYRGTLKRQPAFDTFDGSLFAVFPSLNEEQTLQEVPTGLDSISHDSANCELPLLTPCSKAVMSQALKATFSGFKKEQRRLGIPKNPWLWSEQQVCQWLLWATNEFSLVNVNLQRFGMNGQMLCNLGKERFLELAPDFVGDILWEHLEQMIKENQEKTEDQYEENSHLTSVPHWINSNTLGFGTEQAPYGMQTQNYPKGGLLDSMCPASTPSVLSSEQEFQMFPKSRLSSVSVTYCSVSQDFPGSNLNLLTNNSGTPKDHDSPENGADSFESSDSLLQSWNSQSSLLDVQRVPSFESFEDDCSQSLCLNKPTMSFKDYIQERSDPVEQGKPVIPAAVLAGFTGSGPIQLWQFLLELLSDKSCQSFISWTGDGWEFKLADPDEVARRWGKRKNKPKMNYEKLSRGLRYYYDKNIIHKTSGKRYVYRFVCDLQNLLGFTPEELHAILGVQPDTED
The procedure, abridged: as §1

ELF1, sequence (P32519 whole entry): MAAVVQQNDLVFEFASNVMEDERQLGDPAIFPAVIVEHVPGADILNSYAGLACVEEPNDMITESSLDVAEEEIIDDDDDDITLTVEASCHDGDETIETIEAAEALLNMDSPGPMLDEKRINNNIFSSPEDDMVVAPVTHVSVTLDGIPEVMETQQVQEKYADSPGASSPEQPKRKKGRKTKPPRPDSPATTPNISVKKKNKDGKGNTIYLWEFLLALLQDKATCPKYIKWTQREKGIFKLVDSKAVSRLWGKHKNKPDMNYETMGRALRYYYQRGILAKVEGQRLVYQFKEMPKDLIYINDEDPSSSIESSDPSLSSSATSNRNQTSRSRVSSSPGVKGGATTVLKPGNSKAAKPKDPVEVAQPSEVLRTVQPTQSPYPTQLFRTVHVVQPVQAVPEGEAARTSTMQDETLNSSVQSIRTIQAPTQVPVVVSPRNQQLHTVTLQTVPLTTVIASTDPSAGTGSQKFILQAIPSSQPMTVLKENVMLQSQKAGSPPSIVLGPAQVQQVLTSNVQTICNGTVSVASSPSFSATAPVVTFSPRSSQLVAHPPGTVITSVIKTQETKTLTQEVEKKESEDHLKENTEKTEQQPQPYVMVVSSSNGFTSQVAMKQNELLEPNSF
SPIB, sequence (Q01892 whole entry): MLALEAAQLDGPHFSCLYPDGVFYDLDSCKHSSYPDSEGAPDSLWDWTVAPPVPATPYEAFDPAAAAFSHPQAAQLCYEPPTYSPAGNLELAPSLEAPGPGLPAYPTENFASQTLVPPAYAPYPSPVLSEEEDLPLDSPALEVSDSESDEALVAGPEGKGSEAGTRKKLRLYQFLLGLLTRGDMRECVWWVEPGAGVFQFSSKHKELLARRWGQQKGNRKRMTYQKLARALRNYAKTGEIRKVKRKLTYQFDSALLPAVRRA
ELF4, sequence (Q99607 whole entry): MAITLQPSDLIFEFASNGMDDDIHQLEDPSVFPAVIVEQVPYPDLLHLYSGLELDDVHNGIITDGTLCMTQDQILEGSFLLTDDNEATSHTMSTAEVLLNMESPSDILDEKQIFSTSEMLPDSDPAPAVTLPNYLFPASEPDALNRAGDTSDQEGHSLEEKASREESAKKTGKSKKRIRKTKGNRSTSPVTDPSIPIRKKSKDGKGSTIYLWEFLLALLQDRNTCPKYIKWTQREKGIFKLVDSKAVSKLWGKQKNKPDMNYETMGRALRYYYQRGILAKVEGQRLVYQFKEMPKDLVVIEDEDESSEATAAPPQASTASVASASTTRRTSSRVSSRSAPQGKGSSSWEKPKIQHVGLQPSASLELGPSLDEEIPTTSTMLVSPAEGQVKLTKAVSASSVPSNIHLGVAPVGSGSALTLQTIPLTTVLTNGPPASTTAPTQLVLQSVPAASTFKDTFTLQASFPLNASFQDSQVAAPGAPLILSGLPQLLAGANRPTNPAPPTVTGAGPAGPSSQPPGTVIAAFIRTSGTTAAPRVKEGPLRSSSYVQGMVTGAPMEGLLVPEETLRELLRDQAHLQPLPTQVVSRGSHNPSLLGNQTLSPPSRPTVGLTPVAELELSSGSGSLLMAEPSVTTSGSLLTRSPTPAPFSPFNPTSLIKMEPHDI
ETV1, sequence (P50549 whole entry): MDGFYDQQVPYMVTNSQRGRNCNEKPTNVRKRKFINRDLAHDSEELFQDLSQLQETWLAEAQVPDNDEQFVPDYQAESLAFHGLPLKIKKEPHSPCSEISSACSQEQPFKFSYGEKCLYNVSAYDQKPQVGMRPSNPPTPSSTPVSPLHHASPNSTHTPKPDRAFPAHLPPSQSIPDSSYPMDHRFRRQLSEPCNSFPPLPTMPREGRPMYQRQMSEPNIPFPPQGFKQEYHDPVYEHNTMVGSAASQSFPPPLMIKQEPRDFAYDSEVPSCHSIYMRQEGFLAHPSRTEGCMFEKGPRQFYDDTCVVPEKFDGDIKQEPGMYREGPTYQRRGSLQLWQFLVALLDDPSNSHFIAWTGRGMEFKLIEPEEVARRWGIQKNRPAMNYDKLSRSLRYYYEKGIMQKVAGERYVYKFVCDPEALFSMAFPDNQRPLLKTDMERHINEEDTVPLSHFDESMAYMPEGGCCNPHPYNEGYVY

Take ATAGTC: the binding signal with GABPA is 1.01 fold enrichment (6-mer frequency, TF over GST control); with SPIC, 1.1 fold enrichment (6-mer frequency, TF over GST control); in the assay with ELK4, 1.04 fold enrichment (6-mer frequency, TF over GST control); in the assay with ELF3 it was 1.07 fold enrichment (6-mer frequency, TF over GST control).

For AGCACG, the binding signal in the assay with SPIC was 1.02 fold enrichment (6-mer frequency, TF over GST control); with ERF it was 1.01 fold enrichment (6-mer frequency, TF over GST control).

As for AGATAC, the binding signal with EHF was 1 fold enrichment (6-mer frequency, TF over GST control); in the assay with SPIC, 1.05 fold enrichment (6-mer frequency, TF over GST control); in the assay with ELF3 it was 1.01 fold enrichment (6-mer frequency, TF over GST control).

For the sequence GTACAG, the binding signal is 1.01 fold enrichment (6-mer frequency, TF over GST control) with SPIB; 1.02 fold enrichment (6-mer frequency, TF over GST control) with SPIC; 1.02 fold enrichment (6-mer frequency, TF over GST control) with ERF; 1.06 fold enrichment (6-mer frequency, TF over GST control) with ETV7.

In the case of AAGGCC, the binding signal with SPIC was 1.06 fold enrichment (6-mer frequency, TF over GST control); with ETV7, 1.01 fold enrichment (6-mer frequency, TF over GST control).

For the sequence CAATGA, the binding signal with ELK1 is 1.04 fold enrichment (6-mer frequency, TF over GST control); with GABPA, 1.05 fold enrichment (6-mer frequency, TF over GST control); with ERG, 1.03 fold enrichment (6-mer frequency, TF over GST control); with ELF1, 1.06 fold enrichment (6-mer frequency, TF over GST control); with ELK3, 1.04 fold enrichment (6-mer frequency, TF over GST control); with ELF4, 1.01 fold enrichment (6-mer frequency, TF over GST control). Also, the binding signal was 1.12 fold enrichment (6-mer frequency, TF over GST control) with ELK4; 1.15 fold enrichment (6-mer frequency, TF over GST control) with ELF3; 1.01 fold enrichment (6-mer frequency, TF over GST control) in the assay with ETV1; 1.06 fold enrichment (6-mer frequency, TF over GST control) with ERF; 1.03 fold enrichment (6-mer frequency, TF over GST control) with ETS2.
